{"source": "the supplement of paper PMC10338343", "note": "± gives the standard deviation."}
{"system": "MILI (PIWIL2) piRISC loaded with L1MC piRNA (26 nt)", "test": "pre-steady-state target cleavage rate (min^-1); guide: L1MC piRNA 5'p-UAACUAAAUACUAUGCAAGCUGUAGG; higher = faster piRNA-guided slicing of the target", "details": "auxiliary factor: 500 nM mouse GTSF1", "outline": "(§1)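 The method was Cleave-'n-Seq, in which uncleaved targets from a transcribed, DNA-blocked target RNA library were sequenced after exposure to active affinity-purified piRISC carrying one synthetic guide, with or without GTSF1 partner protein. Reactions contained 0.1 nM library, 1 nM piRISC and, where present, 500 nM GTSF1 in HEPES–potassium acetate buffer at 33 °C for 0–8 or 0–960 min. Reads were normalised to depth and to weakly complementary targets, three trials were pooled, and k3 was capped at 0.0001 min^-1. The pre-steady-state cleavage rate came from a burst-and-steady-state fit.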"}
{"sequence": "UCCUGGAACAGCUAGCAAAGUAUUUAGUUA", "pre-steady-state target cleavage rate": "0.11 ± 0.013"}
{"sequence": "UCCUGGAUCAGCUUGCAAUGUAUUUAGUUA", "pre-steady-state target cleavage rate": "0.0475 ± 0.011"}
{"sequence": "UCCUGGAUCAGCGUUGCAUAGUAUUUAGUUA", "pre-steady-state target cleavage rate": "0.212 ± 0.016"}
{"sequence": "UCCUGCUACAGCUUGGUUAGUAUUUAGUAA", "pre-steady-state target cleavage rate": "0.148 ± 0.021"}
{"sequence": "UCCUGCUAGAGCUUGCAUUGUAUUUAGUUA", "pre-steady-state target cleavage rate": "0.219 ± 0.018"}
{"sequence": "UCCUGCAACAGCUUGCUUAGUAUUUAGUUA", "pre-steady-state target cleavage rate": "0.293 ± 0.016"}
{"sequence": "UCCUGGUUCAGCUUGCAAAGUAUUUAGUUA", "pre-steady-state target cleavage rate": "0.137 ± 0.018"}
{"sequence": "UCCUGGAUCAGACUUGCAUAGUAUUUAGUUA", "pre-steady-state target cleavage rate": "0.254 ± 0.015"}
{"sequence": "UCCUGGAUGAGCUUGCAUAGUAUUUUAGUUA", "pre-steady-state target cleavage rate": "0.163 ± 0.019"}
{"sequence": "UCCUGGAUGUCGAUGCAUAGUAUUUAGUUA [g2:g17:cont:t1A]", "pre-steady-state target cleavage rate": "0.124 ± 0.017"}
{"sequence": "UCCUGGAUGUGGAUGCAUAGUAUUUAGUUA", "pre-steady-state target cleavage rate": "0.092 ± 0.012"}
{"sequence": "UCCUGCUACACCUUGCAUAGUAUUUAGUUA", "pre-steady-state target cleavage rate": "0.214 ± 0.018"}
{"sequence": "UCCUGGUUCAGCUUGCAUAGUUUUUAGUUA", "pre-steady-state target cleavage rate": "0.0483 ± 0.013"}
{"sequence": "UCCUGGAACAGCUUGCAUAGUAUUUAGUUA [g2:g23:cont:t1A]", "pre-steady-state target cleavage rate": "0.297 ± 0.019"}
{"sequence": "UCCUGGUUGUGCUUGCAUAGUAUUUAGUAA", "pre-steady-state target cleavage rate": "0.0938 ± 0.02"}
{"sequence": "UCCUGCUACAGCUUGCAUAGUAUUUGAGUUA", "pre-steady-state target cleavage rate": "0.135 ± 0.02"}
{"sequence": "UCCUGGAACAGCUUGCAUAGUAUUGUAGUUA", "pre-steady-state target cleavage rate": "0.151 ± 0.02"}
{"sequence": "UCCUCCUACAGCUUGGAUAGUAAUUAGUUA", "pre-steady-state target cleavage rate": "0.25 ± 0.024"}
{"sequence": "UCCUGCUUCAGCUUGCAAAGUAUUUAGUUA", "pre-steady-state target cleavage rate": "0.122 ± 0.0063"}
{"sequence": "UCCUGGAACAGCUUGCUUAGUAAUUAGUUA", "pre-steady-state target cleavage rate": "0.213 ± 0.019"}
{"sequence": "UCCUGGUACAGUUGCAUAGUAUUUAGUUA", "pre-steady-state target cleavage rate": "0.227 ± 0.023"}
{"sequence": "UCCUGGAACAGCUAGCAUAGUAUUUAGUAA", "pre-steady-state target cleavage rate": "0.275 ± 0.03"}
{"sequence": "UCCUGGUACAGCUUGCAUAGUGUUUAGUUA", "pre-steady-state target cleavage rate": "0.162 ± 0.026"}
{"sequence": "UCCUGGAUCAGAUUGCAUAGUAUUUAGUUA", "pre-steady-state target cleavage rate": "0.205 ± 0.013"}
{"sequence": "UCCUGCUACAGCUUGCAUAGUUAUUAGUUA", "pre-steady-state target cleavage rate": "0.0372 ± 0.013"}
{"sequence": "UCCUGGAUGUCCUUCGCAUAGUAUUUAGUUA", "pre-steady-state target cleavage rate": "0.0676 ± 0.015"}
{"sequence": "UCCUGGAUGUGCUUGCAUAGUCUUUAGUUA", "pre-steady-state target cleavage rate": "0.0458 ± 0.011"}
{"sequence": "UCCUGGAUGAGCUGUGCAUAGUAUUUAGUUA", "pre-steady-state target cleavage rate": "0.191 ± 0.013"}
{"sequence": "UCCUGGAACAGCCUGCAUAGUAUUUAGUUA", "pre-steady-state target cleavage rate": "0.247 ± 0.012"}
{"sequence": "UCCUCCAACAGCUUGCAUUGUAUUUAGUUA", "pre-steady-state target cleavage rate": "0.257 ± 0.018"}
{"sequence": "UCCUGCUACAGGUUGGAUAGUAUUUAGUUA", "pre-steady-state target cleavage rate": "0.204 ± 0.018"}
{"sequence": "UCCUGCUACAGCUUCGAUAGUAUUUAGUUA", "pre-steady-state target cleavage rate": "0.253 ± 0.02"}
{"sequence": "UCCUGGUACAGCUUGCUUAGUAAUUAGUUA", "pre-steady-state target cleavage rate": "0.128 ± 0.036"}
{"sequence": "UCCUGCUACAGCUUGCAUAGUAUCUAGUUA", "pre-steady-state target cleavage rate": "0.265 ± 0.033"}
{"sequence": "UCCUCGUACAGCUUGCAUAGUUUUUAGUUA", "pre-steady-state target cleavage rate": "0.0651 ± 0.008"}
{"sequence": "UCCUCCUACAGCUUGGUAAGUAUUUAGUUA", "pre-steady-state target cleavage rate": "0.185 ± 0.017"}
{"sequence": "UCCUGCUACAGCUUGUCAUAGUAUUUAGUUA", "pre-steady-state target cleavage rate": "0.211 ± 0.021"}
{"sequence": "UCCUGGAUGUCCUUGCAUAGUAUUUUAGUUA", "pre-steady-state target cleavage rate": "0.107 ± 0.017"}
{"sequence": "UCCUGGUACAGCUUGCAUAGUUUUUAGUAA", "pre-steady-state target cleavage rate": "0.0656 ± 0.014"}
{"sequence": "UCCUCACUACAGCUUGCAUAGUAUUUAGUUA", "pre-steady-state target cleavage rate": "0.259 ± 0.022"}
{"system": "MILI (PIWIL2) piRISC loaded with L1MC piRNA (26 nt)", "test": "pre-steady-state target cleavage rate (min^-1); guide: L1MC piRNA 5'p-UAACUAAAUACUAUGCAAGCUGUAGG; MIWI and MILI are mouse PIWI proteins and EfPiwi is from a freshwater sponge; tags in brackets are library labels; higher = faster piRNA-guided slicing of the target", "details": "auxiliary factor: none (no GTSF1)", "outline": "as §1"}
{"sequence": "UCCUGGAACAGCUAGCAAAGUAUUUAGUUA", "pre-steady-state target cleavage rate": "0.00729 ± 0.002"}
{"sequence": "UCCUGGAUCAGCUUGCAAUGUAUUUAGUUA", "pre-steady-state target cleavage rate": "0.00413 ± 0.0025"}
{"sequence": "UCCUGGAUCAGCGUUGCAUAGUAUUUAGUUA", "pre-steady-state target cleavage rate": "0.00789 ± 0.0028"}
{"sequence": "UCCUGCUACAGCUUGGUUAGUAUUUAGUAA", "pre-steady-state target cleavage rate": "0.00357 ± 0.0022"}
{"sequence": "UCCUGCUAGAGCUUGCAUUGUAUUUAGUUA", "pre-steady-state target cleavage rate": "0.0097 ± 0.0023"}
{"sequence": "UCCUGCAACAGCUUGCUUAGUAUUUAGUUA", "pre-steady-state target cleavage rate": "0.00661 ± 0.0026"}
{"sequence": "UCCUGGUUCAGCUUGCAAAGUAUUUAGUUA", "pre-steady-state target cleavage rate": "0.0176 ± 0.0038"}
{"sequence": "UCCUGGAUCAGACUUGCAUAGUAUUUAGUUA", "pre-steady-state target cleavage rate": "0.00843 ± 0.0023"}
{"sequence": "UCCUGGAUGAGCUUGCAUAGUAUUUUAGUUA", "pre-steady-state target cleavage rate": "0.00807 ± 0.0028"}
{"sequence": "UCCUGGAUGUCGAUGCAUAGUAUUUAGUUA [g2:g17:cont:t1A]", "pre-steady-state target cleavage rate": "0.0067 ± 0.0017"}
{"sequence": "UCCUGGAUGUGGAUGCAUAGUAUUUAGUUA", "pre-steady-state target cleavage rate": "0.00877 ± 0.0027"}
{"sequence": "UCCUGCUACACCUUGCAUAGUAUUUAGUUA", "pre-steady-state target cleavage rate": "0.0087 ± 0.0022"}
{"sequence": "UCCUGGUUCAGCUUGCAUAGUUUUUAGUUA", "pre-steady-state target cleavage rate": "0.0081 ± 0.0027"}
{"sequence": "UCCUGGAACAGCUUGCAUAGUAUUUAGUUA [g2:g23:cont:t1A]", "pre-steady-state target cleavage rate": "0.0103 ± 0.0024"}
{"sequence": "UCCUGGUUGUGCUUGCAUAGUAUUUAGUAA", "pre-steady-state target cleavage rate": "0.00427 ± 0.0031"}
{"sequence": "UCCUGCUACAGCUUGCAUAGUAUUUGAGUUA", "pre-steady-state target cleavage rate": "0.00331 ± 0.0024"}
{"sequence": "UCCUGGAACAGCUUGCAUAGUAUUGUAGUUA", "pre-steady-state target cleavage rate": "0.00351 ± 0.0026"}
{"sequence": "UCCUCCUACAGCUUGGAUAGUAAUUAGUUA", "pre-steady-state target cleavage rate": "0.00499 ± 0.0021"}
{"sequence": "UCCUGCUUCAGCUUGCAAAGUAUUUAGUUA", "pre-steady-state target cleavage rate": "0.00828 ± 0.0015"}
{"sequence": "UCCUGGAACAGCUUGCUUAGUAAUUAGUUA", "pre-steady-state target cleavage rate": "0.00562 ± 0.0024"}
{"sequence": "UCCUGGUACAGUUGCAUAGUAUUUAGUUA", "pre-steady-state target cleavage rate": "0.0115 ± 0.003"}
{"sequence": "UCCUGGAACAGCUAGCAUAGUAUUUAGUAA", "pre-steady-state target cleavage rate": "0.00673 ± 0.0025"}
{"sequence": "UCCUGGUACAGCUUGCAUAGUGUUUAGUUA", "pre-steady-state target cleavage rate": "0.00946 ± 0.0035"}
{"sequence": "UCCUGGAUCAGAUUGCAUAGUAUUUAGUUA", "pre-steady-state target cleavage rate": "0.00667 ± 0.002"}
{"sequence": "UCCUGCUACAGCUUGCAUAGUUAUUAGUUA", "pre-steady-state target cleavage rate": "0.00337 ± 0.002"}
{"sequence": "UCCUGGAUGUCCUUCGCAUAGUAUUUAGUUA", "pre-steady-state target cleavage rate": "0.00538 ± 0.0022"}
{"sequence": "UCCUGGAUGUGCUUGCAUAGUCUUUAGUUA", "pre-steady-state target cleavage rate": "0.00463 ± 0.0025"}
{"sequence": "UCCUGGAUGAGCUGUGCAUAGUAUUUAGUUA", "pre-steady-state target cleavage rate": "0.0151 ± 0.0044"}
{"sequence": "UCCUGGAACAGCCUGCAUAGUAUUUAGUUA", "pre-steady-state target cleavage rate": "0.00896 ± 0.0029"}
{"sequence": "UCCUCCAACAGCUUGCAUUGUAUUUAGUUA", "pre-steady-state target cleavage rate": "0.00746 ± 0.0023"}
{"sequence": "UCCUGCUACAGGUUGGAUAGUAUUUAGUUA", "pre-steady-state target cleavage rate": "0.00926 ± 0.0025"}
{"sequence": "UCCUGCUACAGCUUCGAUAGUAUUUAGUUA", "pre-steady-state target cleavage rate": "0.00716 ± 0.002"}
{"sequence": "UCCUGGUACAGCUUGCUUAGUAAUUAGUUA", "pre-steady-state target cleavage rate": "0.0116 ± 0.0032"}
{"sequence": "UCCUGCUACAGCUUGCAUAGUAUCUAGUUA", "pre-steady-state target cleavage rate": "0.00553 ± 0.0025"}
{"sequence": "UCCUCGUACAGCUUGCAUAGUUUUUAGUUA", "pre-steady-state target cleavage rate": "0.00493 ± 0.0018"}
{"sequence": "UCCUCCUACAGCUUGGUAAGUAUUUAGUUA", "pre-steady-state target cleavage rate": "0.00498 ± 0.0018"}
{"sequence": "UCCUGCUACAGCUUGUCAUAGUAUUUAGUUA", "pre-steady-state target cleavage rate": "0.00341 ± 0.0028"}
{"sequence": "UCCUGGAUGUCCUUGCAUAGUAUUUUAGUUA", "pre-steady-state target cleavage rate": "0.0134 ± 0.0036"}
{"sequence": "UCCUGGUACAGCUUGCAUAGUUUUUAGUAA", "pre-steady-state target cleavage rate": "0.00501 ± 0.0027"}
{"sequence": "UCCUCACUACAGCUUGCAUAGUAUUUAGUUA", "pre-steady-state target cleavage rate": "0.00971 ± 0.0027"}
